IL1B secr inh = qHTS for Inhibitors of Inflammasome Signaling: IL-1-beta AlphaLISA Primary Screen | THP-1 LPS/ATP IL-1B secretion, AlphaLISA, 16 h; hits give low values | activity change, % at 57.5 µM | 4.7% of 360,000 active | AID 743279, 2014; in the data active = activity change below about -50%; inconclusive = mostly about -30% to -49%; also: % is scaled to controls: 0 for no effect and ±100 for the full control effect
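THP-1 cells pretreated 1 hr with compounds (up to 57.5 uM final), then stimulated with LPS (250 ng/mL final) plus ATP (1.25 mM final); secreted IL-1B measured by AlphaLISA after 16 hr, decreased signal indicating inhibition.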
ATXN2 expr inh = Primary qHTS for Inhibitors of ATXN expression | HEK-293 ATXN2-luciferase reporter, luminescence, 24 h | Potency, µM (highest dose often 57 µM), for inactives: at the highest dose activity change, negative = inhibition, most hits filed as inhibitors | 0.72% of 360,000 active | AID 1745845, 2022; also: potency is read from the fitted curve at half-maximal effect; % is scaled to controls: 0 for no effect and ±100 for the full control effect; nearly all actives have a fitted effect of over 55% in size
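qHTS (up to 57 uM final) was run with 24 h compound exposure of reporter cells at 37 °C. Each well was multiplexed: SteadyGlo luminescence measured ATXN2-luciferase expression after a fluorogenic Gly-Phe-AFC viability readout (25 uM final).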
Integrin act MD = qHTS for Activators of Integrin-Mediated Alleviation for Muscular Dystrophy; alpha7betagal myoblasts, beta-gal FDG fluorescence, 48 h; Potency, µM (doses to about 38.3 µM), inactives show at the highest dose activation, usual class: activators; 0.064% of 350,000 active;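 also: potency is read from the fitted curve at half-maximal effect; 100% = response of the positive control SU9516; nearly all actives have a fitted effect of over 60% in size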
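Alpha7betagal+/- myoblasts (passage 13) were plated 16-24 hr, then exposed to compounds (1:260 dilution of DMSO stock) for 48 hours at 37C. After MPER lysis, β-galactosidase reporter activity was read as FDG fluorescence (ex 480/em 540) after 30 minutes.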
ATXN viability = Viability Counterscreen for Primary qHTS for Inhibitors of ATXN expression; 0.49% of 400,000 active; Potency, µM (series often up to 56.7 µM), hits mostly cytotoxic; AID 651635, 2014; S2 cells (HEK-293 line with an ATXN2-luciferase reporter) viability, CellTiter-Fluor protease fluorescence, 24 h; also: potency is read from the fitted curve at half-maximal effect; nearly all actives have a fitted effect of over 40% in size
D3 ag = qHTS of D3 Dopamine Receptor Agonist: qHTS; D(3) dopamine receptor (Homo sapiens), P35462; D3R DiscoveRx beta-arrestin cells, luminescence, 90 min; max activation, %; 0.58% of 410,000 active; AID 652048, 2013; in the data active = max activation above about 30%; also: 0% is about no effect
Target sequence (P35462 whole entry, looked up): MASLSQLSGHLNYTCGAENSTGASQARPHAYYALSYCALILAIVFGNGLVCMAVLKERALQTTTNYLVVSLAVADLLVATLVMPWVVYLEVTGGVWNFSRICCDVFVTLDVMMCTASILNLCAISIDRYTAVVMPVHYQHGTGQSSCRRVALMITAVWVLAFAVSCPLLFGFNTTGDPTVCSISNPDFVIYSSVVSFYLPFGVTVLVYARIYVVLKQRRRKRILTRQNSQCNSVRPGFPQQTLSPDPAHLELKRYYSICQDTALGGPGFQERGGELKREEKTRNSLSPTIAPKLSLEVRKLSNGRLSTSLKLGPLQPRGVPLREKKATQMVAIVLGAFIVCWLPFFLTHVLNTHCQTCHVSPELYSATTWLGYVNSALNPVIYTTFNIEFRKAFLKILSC
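Agonist-mode cell screen: cells plated at 1500/well and incubated overnight at 37 °C, then exposed to library compounds for 90 min at 37 °C. Detection reagent was added for 30–60 min at room temperature, and luminescence was read.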
D3 antag = qHTS of D3 Dopamine Receptor Antagonist: qHTS; D(3) dopamine receptor (Homo sapiens), P35462; 2.5% of 360,000 active; max response, negative = inhibition, %; D3R cells, DiscoveRx beta-arrestin luminescence, antagonist mode; hits give low values; in the data active = max response below about -50%; inconclusive = no clear call, values can overlap the other calls; also: % is scaled to controls: 0 for no effect and ±100 for the full control effect
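Cells plated overnight at 1500 cells/well, then exposed to library compounds with dopamine controls for 90 minutes at 37 degrees C. DiscoveRx reagent added for 30–60 minutes at room temperature; luminescence read, quantitative HTS format.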
Numbers without * were called inactive. Sampled rows, rich in hits. Any-hit rate of the full collection: about 7%. Unless noted, calls follow the shape of the dose curve; as a rule, active = well fitted curve in the direction sought with a large enough effect; inconclusive = small, poorly fitted or top-dose-only effect, or another doubt; inactive = no such curve, though single readings can be large; an effect the other way counts as inactive or inconclusive.

Cc1nc(SCC(=O)N2CCN(c3ccccc3)CC2)c2oc3ccccc3c2n1 was read as IL1B secr inh -22, ATXN2 expr inh -36%, Integrin act MD 6%, ATXN viability inconclusive, D3 ag 42* and D3 antag 118.
Cc1cccc(N(C(=O)c2nsc(Cl)c2Cl)C(C(=O)NC2CCCC2)c2ccc(O)cc2)c1C (centres undefined) was read as IL1B secr inh -73*, ATXN2 expr inh inconclusive, Integrin act MD -5%, D3 ag -12 and D3 antag -21.
Screening CCCCCC[n+]1ccccc1/C=C/c1ccc(N(C)C)cc1 returned IL1B secr inh inconclusive, ATXN2 expr inh inconclusive, D3 ag 0 and D3 antag 9.
Screening Cc1ccc(S(=O)(=O)c2c(C)nn(C(C)(C)C)c2OC(=O)C2CCCC2)cc1 returned IL1B secr inh 4, ATXN2 expr inh inconclusive, Integrin act MD -39%, ATXN viability inconclusive, D3 ag 12 and D3 antag 0.
`CCOc1ccc2nc(N3CCCC(C(=O)N4CCN(CC)CC4)C3)sc2c1` (centres undefined) gave IL1B secr inh -2, ATXN2 expr inh 15%, Integrin act MD -9%, ATXN viability inactive, D3 ag -2 and D3 antag -65*.
Screening Cc1cc(C)nc(NC(N)=NC(C)c2ccccc2)n1 (centres undefined) returned IL1B secr inh inconclusive, ATXN2 expr inh -29%, Integrin act MD -57%, ATXN viability inactive, D3 ag 0 and D3 antag 12.
Screening CCCCCCCCCCCCCCCC[N+](C)(C)CC returned IL1B secr inh -1, ATXN2 expr inh 14µM*, ATXN viability 18µM*, D3 ag -16 and D3 antag 10.
For O=C(O)CCC(=O)Nc1ccc(Cc2ccc(NC(=O)CCC(=O)O)c(O)c2)cc1O the results were IL1B secr inh -9, ATXN2 expr inh 6%, Integrin act MD 24%, ATXN viability inactive, D3 ag 0 and D3 antag -13.
`Nc1nc(/C=C/c2cccnc2)nc(-c2ccccc2O)n1` gave IL1B secr inh -60*, ATXN2 expr inh 34%, Integrin act MD 32%, ATXN viability inactive, D3 ag 2 and D3 antag 6.
CC(C)C[C@H]1CNC(=S)N1C[C@H]1CCCN1C[C@H](Cc1ccc(O)cc1)N1C[C@H](CC(C)C)N(CC2CCCCCC2)C1=S was read as IL1B secr inh inconclusive, ATXN2 expr inh inconclusive, ATXN viability 10µM*, D3 ag -9 and D3 antag -65*.
Screening CN1CCN(c2ccc(NC(=O)c3ccc4ccccc4c3)cc2)CC1 returned IL1B secr inh -24, ATXN2 expr inh 14µM*, Integrin act MD 24%, ATXN viability inactive, D3 ag -19 and D3 antag inconclusive.
For COc1cc2c(cc1OC)C(c1ccc(Br)cc1)NC(=O)C2 (centres undefined) the results were IL1B secr inh -71*, ATXN2 expr inh 1%, Integrin act MD inconclusive, ATXN viability inactive, D3 ag 7 and D3 antag 2.
`COc1ccc(-c2cc(C(=O)O)c(C)o2)cc1OC` gave IL1B secr inh -1, Integrin act MD -15%, D3 ag 1 and D3 antag -18.
For CCCCCCc1cc2cc(-c3nnc(-c4ccccc4OC)o3)c(=O)oc2cc1O the results were IL1B secr inh 1, ATXN2 expr inh inconclusive, Integrin act MD -192%, ATXN viability inactive, D3 ag 37* and D3 antag 72.
For O=C(NC(=S)N(Cc1ccccc1)Cc1ccccc1)c1ccccc1F the results were IL1B secr inh 12, ATXN2 expr inh -25%, Integrin act MD -37%, ATXN viability inactive, D3 ag -2 and D3 antag -69*.
CCOC(=O)c1cnc2c(ccc3ccccc32)c1NCCO was read as IL1B secr inh inconclusive, ATXN2 expr inh 11%, Integrin act MD -1%, ATXN viability inactive, D3 ag 2 and D3 antag 20.

Screens deposited in PubChem by National Center for Advancing Translational Sciences (NCATS).
